Here are results for 5 molecules from PubChem BioAssay (EPA / NIEHS).

Results filed as inconclusive are left out. The source made the active and inactive calls. The calls were made as follows: active = hit-call score of the fitted dose curve at least 0.9, where 1 is the maximum; inconclusive = response in the unintended direction; inactive = score below 0.9.

For assay [1], the target named is human Phosphodiesterase 4A1 (PDE4A1), PDE4A (gene 5141) (UniProt P27815). Kind of assay: NVS_ENZ_hPDE4A1: NovaScreen (NVS) Enzymatic Assay for human Phosphodiesterase 4A1 (PDE4A1) (AID 2283191). The procedure, abridged: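 Cell-free recombinant human PDE4A1 with fluorescent substrate; product separated by electrophoretic mobility shift, 1 h. Screened at 25 uM, then up to 50 uM in concentration-response; loss of signal fitted against DMSO.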
human Phosphodiesterase 4A1 (PDE4A1), PDE4A (gene 5141), sequence (P27815 whole entry, looked up): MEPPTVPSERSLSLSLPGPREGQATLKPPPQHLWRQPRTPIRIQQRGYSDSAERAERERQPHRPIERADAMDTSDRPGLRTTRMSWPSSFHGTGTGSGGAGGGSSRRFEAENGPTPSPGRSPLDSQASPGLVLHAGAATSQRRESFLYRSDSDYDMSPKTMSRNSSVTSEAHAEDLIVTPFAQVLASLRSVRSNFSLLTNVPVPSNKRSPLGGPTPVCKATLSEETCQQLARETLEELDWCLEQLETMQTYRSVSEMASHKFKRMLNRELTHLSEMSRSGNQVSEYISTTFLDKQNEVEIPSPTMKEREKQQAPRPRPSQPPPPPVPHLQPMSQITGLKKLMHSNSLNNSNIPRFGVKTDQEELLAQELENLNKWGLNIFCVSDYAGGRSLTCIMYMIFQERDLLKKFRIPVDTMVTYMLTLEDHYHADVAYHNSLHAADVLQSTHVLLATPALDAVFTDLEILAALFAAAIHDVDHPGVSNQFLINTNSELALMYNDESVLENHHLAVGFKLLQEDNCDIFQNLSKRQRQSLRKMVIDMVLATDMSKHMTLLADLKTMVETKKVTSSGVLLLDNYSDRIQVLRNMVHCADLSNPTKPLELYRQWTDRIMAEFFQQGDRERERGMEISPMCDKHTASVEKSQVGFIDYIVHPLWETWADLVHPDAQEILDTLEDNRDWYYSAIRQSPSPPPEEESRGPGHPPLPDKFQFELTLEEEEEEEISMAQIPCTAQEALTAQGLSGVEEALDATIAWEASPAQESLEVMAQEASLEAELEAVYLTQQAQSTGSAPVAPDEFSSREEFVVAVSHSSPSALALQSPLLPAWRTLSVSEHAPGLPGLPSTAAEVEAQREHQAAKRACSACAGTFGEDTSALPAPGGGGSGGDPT

Assay [2] addresses human Protein Phosphatase, Mg2+/Mn2+ Dependent 1A (PPM1A), PPM1A (gene 5494) (UniProt P35813). Kind of assay: NVS_ENZ_hPPM1A: NovaScreen (NVS) Enzymatic Assay for human Protein Phosphatase, Mg2+/Mn2+ Dependent 1A (PPM1A) (AID 2283198). In short, it runs like this:
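Cell-free recombinant PPM1A phosphatase assay with fluorescent substrate, read 1 h after dosing by electrophoretic mobility shift. Chemicals screened in duplicate at 25 uM, then in concentration-response up to 50 uM; loss of activity versus DMSO.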

The target of assay [3] is human Protein Tyrosine Phosphatase Non-receptor Type 1 (PTPN1), PTPN1 (gene 5770) (UniProt P18031). The experiment in a line: NVS_ENZ_hPTPN1: NovaScreen (NVS) Enzymatic Assay for human Protein Tyrosine Phosphatase Non-receptor Type 1 (PTPN1) (AID 2283201). In short, it runs like this: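 Cell-free fluorogenic-substrate activity assay on recombinant enzyme, read 1.33 h after dosing by fluorescence and electrophoretic mobility shift; loss of signal vs DMSO baseline. Primary screen in duplicate at 25 uM, hits then run in concentration-response up to 50 uM.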
human Protein Tyrosine Phosphatase Non-receptor Type 1 (PTPN1), PTPN1 (gene 5770), sequence (P18031 whole entry, looked up): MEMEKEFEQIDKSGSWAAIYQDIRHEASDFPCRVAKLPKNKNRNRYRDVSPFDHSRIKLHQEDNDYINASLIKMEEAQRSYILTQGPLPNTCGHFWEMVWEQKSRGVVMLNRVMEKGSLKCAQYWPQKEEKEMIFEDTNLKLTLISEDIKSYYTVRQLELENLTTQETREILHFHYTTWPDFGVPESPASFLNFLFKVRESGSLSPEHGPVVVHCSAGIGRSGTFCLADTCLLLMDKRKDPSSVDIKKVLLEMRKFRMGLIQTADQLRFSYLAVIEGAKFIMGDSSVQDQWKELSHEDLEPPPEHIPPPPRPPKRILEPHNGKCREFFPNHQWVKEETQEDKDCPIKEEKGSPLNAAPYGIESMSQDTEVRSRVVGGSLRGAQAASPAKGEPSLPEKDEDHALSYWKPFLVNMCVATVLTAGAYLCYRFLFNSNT

The target of assay [4] is Tyrosine-protein phosphatase non-receptor type 12 (Homo sapiens) (UniProt Q05209). Kind of assay: NVS_ENZ_hPTPN12: NovaScreen (NVS) Enzymatic Assay for human Protein Tyrosine Phosphatase Non-receptor Type 12 (PTPN12) (AID 2283204). In short, it runs like this: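 Single-concentration duplicates (25 uM) preceded singleton concentration-response up to 50 uM for chemicals passing threshold. Cell-free recombinant PTPN12 activity was read 1.33 h after dosing via fluorescence after mobility-shift separation; loss of signal versus DMSO.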
Tyrosine-protein phosphatase non-receptor type 12 (Homo sapiens), sequence (Q05209 whole entry, looked up): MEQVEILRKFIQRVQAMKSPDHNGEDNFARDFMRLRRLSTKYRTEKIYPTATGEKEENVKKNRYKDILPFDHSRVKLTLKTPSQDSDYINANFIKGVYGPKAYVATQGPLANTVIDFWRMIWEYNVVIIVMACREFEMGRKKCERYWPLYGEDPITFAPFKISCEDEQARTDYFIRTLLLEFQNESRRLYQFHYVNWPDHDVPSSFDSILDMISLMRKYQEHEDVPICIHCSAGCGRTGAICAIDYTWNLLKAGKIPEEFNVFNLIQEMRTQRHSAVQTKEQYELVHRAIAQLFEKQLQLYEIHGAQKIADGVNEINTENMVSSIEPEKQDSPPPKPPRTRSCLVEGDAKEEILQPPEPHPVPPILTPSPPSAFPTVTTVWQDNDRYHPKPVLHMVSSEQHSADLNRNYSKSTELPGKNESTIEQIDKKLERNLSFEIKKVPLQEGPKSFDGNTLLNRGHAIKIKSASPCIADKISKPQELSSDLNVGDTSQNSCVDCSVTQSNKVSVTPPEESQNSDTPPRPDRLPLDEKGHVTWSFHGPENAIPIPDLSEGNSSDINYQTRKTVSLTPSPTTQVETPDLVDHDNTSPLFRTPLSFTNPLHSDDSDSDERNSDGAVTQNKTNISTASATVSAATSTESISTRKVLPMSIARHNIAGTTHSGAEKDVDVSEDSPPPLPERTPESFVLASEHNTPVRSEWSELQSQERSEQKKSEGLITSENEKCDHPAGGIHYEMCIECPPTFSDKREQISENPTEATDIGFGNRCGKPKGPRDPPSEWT

Assay [5] has as its target Serine/threonine-protein phosphatase PP1-alpha catalytic subunit (Homo sapiens) (UniProt P62136). The experiment in a line: NVS_ENZ_hPPP1CA: NovaScreen (NVS) Enzymatic Assay for human Protein Phosphatase 1 Aatalytic subunit Alpha (PPP1CA) (AID 2283200). In short, it runs like this:
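Recombinant enzyme activity read by fluorescence with electrophoretic mobility shift separating substrate from product, 1.33 h after dosing; loss of signal vs DMSO baseline. Primary screen in duplicate at 25 uM; actives retested in concentration-response up to 50 uM.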

Serine/threonine-protein phosphatase PP1-alpha catalytic subunit (Homo sapiens), sequence (P62136 whole entry, looked up): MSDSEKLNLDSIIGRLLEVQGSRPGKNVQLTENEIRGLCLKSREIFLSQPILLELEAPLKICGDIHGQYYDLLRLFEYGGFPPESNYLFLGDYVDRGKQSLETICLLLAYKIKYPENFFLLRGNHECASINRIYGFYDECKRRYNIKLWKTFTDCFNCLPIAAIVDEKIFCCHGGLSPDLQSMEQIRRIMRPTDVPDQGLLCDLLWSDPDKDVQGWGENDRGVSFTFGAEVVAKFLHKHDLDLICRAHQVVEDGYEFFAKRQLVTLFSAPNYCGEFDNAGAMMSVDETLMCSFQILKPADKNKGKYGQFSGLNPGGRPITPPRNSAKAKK
human Protein Phosphatase, Mg2+/Mn2+ Dependent 1A (PPM1A), PPM1A (gene 5494), sequence (P35813 whole entry, looked up): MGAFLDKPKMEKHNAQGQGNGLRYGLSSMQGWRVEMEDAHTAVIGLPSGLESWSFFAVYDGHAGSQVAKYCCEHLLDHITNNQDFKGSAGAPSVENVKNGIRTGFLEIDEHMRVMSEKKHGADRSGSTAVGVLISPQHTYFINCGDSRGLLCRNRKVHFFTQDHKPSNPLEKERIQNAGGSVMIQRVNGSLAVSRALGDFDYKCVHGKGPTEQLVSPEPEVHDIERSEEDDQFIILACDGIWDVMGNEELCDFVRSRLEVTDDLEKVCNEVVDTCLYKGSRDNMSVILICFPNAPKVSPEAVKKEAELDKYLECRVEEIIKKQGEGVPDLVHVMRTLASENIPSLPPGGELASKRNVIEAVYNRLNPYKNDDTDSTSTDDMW

The term AC50 denotes the concentration at which the activity in the assay is half-maximal. Regarding `CCN1CCC2(CC1)COc1cc3c(cc12)N(C(=O)c1ccc(-c2ccc(-c4nnc(C)o4)cc2C)cc1)CC3`, the concentration at half-maximal activity (AC50) in assay [1] was 10.2 µM (active).

As to `CC(=O)[O][Hg][c]1ccccc1`, the outcome in assay [2] was inactive. Moreover, the AC50 in assay [3] is 9.68 µM (active); in assay [4], 16 µM (active).

Take `CCC(C)(C)c1ccc(O)c(C(C)(C)CC)c1`: in assay [5], the molecule was classed as inactive.

With `O=C(Nc1ccc2[nH]ccc2c1)c1cc2cc(F)ccc2n1Cc1cccc(F)c1`, in assay [3], the outcome was inactive.

For `CCOC(=O)Nc1cccc(OC(=O)Nc2ccccc2)c1`, the result in assay [4] was inactive.
